Screen size: about 1,400 compounds; about 10 (0.7%) were called active. The rule behind the calls is not given here. Not all results are given here. Results with a measured potency or affinity are listed apart.
Assay: viability loss in BHK-21 cells – cell-based, plate reader, cherry-pick samples, cytotoxicity control, dose response (AID 687030);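 note: cells were exposed to compound for three days before reading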
Conditions: series mostly up to 19.5 µM

Row | SMILES | outcome
1 | CCCCn1c(N)c(N(CC)C(=O)c2cc(C)cc(C)c2)c(=O)[nH]c1=O | inactive
2 | CC(C)CCC(O)(c1ccccc1)C(CN1CCOCC1)c1ccccc1 (centres undefined) | inactive
3 | C[C@@H]1CCCCO[C@H](CN(C)S(=O)(=O)c2ccc(Cl)cc2)[C@H](C)CN([C@H](C)CO)C(=O)c2cc(N(C)C)ccc2O1 | inactive
4 | C=CCOc1ccccc1CN1CCC(Cc2ccccc2)CC1 | inactive
5 | C[C@@H]1CCCCO[C@@H](CN(C)C(=O)c2ccccc2)[C@@H](C)CN([C@H](C)CO)C(=O)c2cc(NC(=O)CCC(F)(F)F)ccc2O1 | inactive
6 | CC1(C)CN(Cc2cccnc2)C(=O)[C@H]1CC(=O)Nc1ccc(Br)cc1 | inactive
7 | Cc1cc(NC(=O)Cn2c(=O)oc3ccc(Cl)cc32)no1 | inactive
8 | COc1cc(OC)cc(C(=O)Nc2ccc3nc4n(c(=O)c3c2)CCCC4)c1 | inactive
9 | CC(C)(C)NC(=O)c1cccc(NC(=O)c2ccc3c(c2)C(=O)N(C(C)(C)C)C3=O)c1 | inactive
10 | CN(Cc1ccc(Cl)c(Cl)c1)C(=O)C1CC(=O)N(c2ccc3c(c2)OCCO3)C1 (centres undefined) | inactive
11 | COc1ccc(CN2C(=O)CCC2(C)c2nnnn2Cc2ccccc2)cc1 (centres undefined) | inactive
12 | Cc1cc(C)c(OCCCNC2CCCC2)c(Br)c1 | inactive
13 | COc1cc(O)c(C(CC(=O)N2CCCC(C)C2)c2cc(OC)c(OC)c(OC)c2)c(OC)c1 (centres undefined) | inactive
14 | CN(C)c1ccc(CC(=O)N2CCCC(c3cc(C(=O)Nc4ccc(F)c(Cl)c4)no3)C2)cc1 (centres undefined) | inactive
15 | C/C=C/c1cnc2c(c1)C(=O)N([C@H](C)CO)C[C@H](C)[C@H](CN(C)S(=O)(=O)c1ccccc1)O2 | inactive
16 | Cc1ccc(S(=O)(=O)N2CC[C@@H]3[C@H](CO)Nc4ccc(-c5ccccc5F)cc4[C@@H]32)cc1 | inactive
17 | COc1ccc(-c2ccc3c(c2)[C@H]2[C@H](CCN2C(=O)CN2CCOCC2)[C@@H](CO)N3)cc1 | inactive
18 | Cc1ccc(CNC(=O)[C@H](C)N2C(=O)N3CCc4c([nH]c5ccccc45)[C@@]3(C)C2=O)cc1 | inactive
19 | C/C(=N/NC(=O)CCC(=O)Nc1cccc(Cl)c1)c1ccc(C)cc1 | inactive
20 | CC(C)(C)NC(=O)C(c1cccc2ccccc12)n1c(=O)c(-c2ccccc2)nc2ccccc21 (centres undefined) | inactive
21 | CCOc1ncccc1C(=O)OCC(=O)NCc1ccc(C(=O)OC)cc1 | inactive
22 | C[C@@H]1CCCCO[C@H](CN(C)C(=O)Nc2cccc3ccccc23)[C@@H](C)CN([C@@H](C)CO)C(=O)c2cc(NS(=O)(=O)c3cn(C)cn3)ccc2O1 | inactive
23 | CCn1c(SCc2cccc(F)c2)nnc1-c1ccncc1 | inactive
24 | Cc1cccc(C)c1-n1nnnc1C1(C)CCC(=O)N1Cc1cccnc1 (centres undefined) | inactive
25 | O=C(NCC1CCCCC1)[C@@H]1[C@@H](CO)[C@@H]2Cn3c(cccc3=O)[C@H]1N2CCc1ccccc1 | inactive
26 | C[C@H]1CCCCO[C@H](CN(C)C(=O)Nc2ccc(C(F)(F)F)cc2)[C@@H](C)CN([C@@H](C)CO)C(=O)c2cc(NC(=O)C3CCCCC3)ccc2O1 | inactive
27 | OC(c1ccccc1)C(NCc1ccccc1)c1ccccc1 (centres undefined) | inactive

Row | SMILES | outcome
28 | CCC(=O)Nc1ccc(NC(=O)c2oc3ccccc3c2C)cc1 | inactive
29 | CC1(C)CC(NC(=O)COc2ccccc2Cl)CC(C)(C)N1 | inactive
30 | O=C(NC1CCCC1)C(C1CC1)n1c(C2CCCC2)nc2ccccc21 (centres undefined) | inactive
31 | CCOC(=O)c1ccc(S(=O)(=O)N2CCC(N3CCCCC3)CC2)cc1 | inactive
32 | CCc1ccc(NC(=O)N(CCCN2CCOCC2)Cc2cccs2)cc1 | inactive
33 | COc1ccc(N(C(=O)c2cccnc2)S(=O)(=O)c2ccc(OC)c(OC)c2)cc1 | inactive
34 | CO[C@@H]1CN(C)C(=O)c2ccc(NC(C)=O)cc2OC[C@@H](C)N(S(C)(=O)=O)C[C@H]1C | inactive
35 | CCc1ccc2cc(C)cc(C)c2n1 | inactive
36 | COc1ccc(S(=O)(=O)Nc2ccc3c(c2)C(=O)N([C@@H](C)CO)C[C@@H](C)[C@H](CN(C)S(=O)(=O)c2ccc(Cl)cc2)O3)cc1 | inactive
37 | CCCn1c(-c2ccc[nH]c2=O)nc2cc(C)c(C)cc21 | inactive
38 | C[C@H]1CCCCO[C@@H](CN(C)C(=O)Nc2cccc3ccccc23)[C@@H](C)CN([C@@H](C)CO)C(=O)c2cc(NC(=O)Cc3ccccc3)ccc2O1 | inactive
39 | Cc1cccc(C(=O)N2CCC(=O)N([C@H](COCc3ccc(Cl)cc3)Cc3ccccc3)CC2)c1 | inactive
40 | Cc1c(C(=O)Nc2ccccc2F)sc2ncn(CC(=O)N3CCOCC3)c(=O)c12 | inactive
41 | Cc1nc2ccc(C(=O)NC(C)(C)C)cn2c1N(C)C(=O)CCc1ccccc1 | inactive
42 | O=C(Nc1ccc2ccccc2c1)C(C1CC1)n1c(=O)c(-c2cc3ccccc3[nH]2)nc2ccccc21 (centres undefined) | inactive
43 | COc1ccc(CCC(C)NCc2ccc(F)cc2)cc1 (centres undefined) | inactive
44 | CCCn1c(=N)n(CC(O)COc2ccc(C)cc2)c2ccccc21 (centres undefined) | inactive
45 | CCN(C(=O)COC(=O)c1cc2c(s1)CCCCC2)C1CCS(=O)(=O)C1 (centres undefined) | inactive
46 | Cc1cc(C)n2c(NC3CCCC3)c(-c3cccnc3)nc2n1 | inactive
47 | CCOC(=O)C1CCN(Cc2c(C(=O)N3CCOCC3)nc3c(C)cccn23)CC1 | inactive
48 | CCCCC[C@H]1CN(CCc2ccccc2)C(=O)[C@@H]1CC(=O)NCc1ccc(OC)cc1 | inactive
49 | CO[C@H]1CN(C)C(=O)c2cc(NC(=O)c3ccccc3F)ccc2OC[C@H](C)N(CC2CCOCC2)C[C@H]1C | inactive
50 | CC(=O)N[C@@H]1CC[C@H](CCNC(=O)C2CCCC2)O[C@H]1CO | inactive
51 | CC(C)NC(=O)Nc1ccc2c(c1)C(=O)N([C@@H](C)CO)C[C@H](C)[C@H](CN(C)C(=O)Nc1ccc3c(c1)OCO3)O2 | inactive
52 | COc1ccc(NC(=O)Nc2cccc3c2O[C@H](CN(C)S(=O)(=O)c2ccccc2)[C@H](C)CN([C@@H](C)CO)C3=O)cc1 | inactive
53 | COc1ccc(S(=O)(=O)N2CCCC2C(=O)NCC(=O)Nc2cccc(Cl)c2C)cc1 (centres undefined) | inactive
54 | O=C(NCc1ccncc1)c1cccc(NS(=O)(=O)c2ccc(F)c(F)c2)c1 | inactive

From PubChem BioAssay AID687030 (Broad Institute, 2013)
